Laboratory results from PubChem BioAssay AID1159580 (chemical genetic matrix, 2015).
“And” between values parts separate entries of the source, which are not always exact repeats. Equal entries are not always repeated. In all, about 5,500 compounds went through this assay and about 2,000 (36%) were called active. Not shown: some 18% with an inconclusive outcome. No stated cut-off is given here; in the data, active means normalized growth mostly below about 0.91 (no sharp cut-off); inconclusive means no clear call, values can overlap the other calls; inactive means mostly above about 0.92. This is one part of the list.

Test: chemical genetic growth profiling, strain panel (AID 1159580);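 further: tested at 20 µM; growth read once vehicle control cultures reached saturation at 30 °C; 1 = growth at the plate median or of vehicle wells; lower values mean less growth of the strain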
Details: S. cerevisiae deletion strains, growth OD

Measured: normalized growth

COC(=O)Nc1nc2ccc(C(=O)c3ccccc3)cc2[nH]1
active: locus YBL061C, strain skt5, active compounds read low 0.903 | locus YBR009C, strain hhf1, active compounds read low 0.898 | locus YBR023C, strain chs3, active compounds read low 0.913 | locus YBR231C, strain swc5, active compounds read low 0.261 | locus YCL016C, strain dcc1, active compounds read low 0.902 | locus YCL029C, strain bik1, active compounds read low 0.781 | locus YDR137W, strain rgp1, active compounds read low 0.84 | locus YDR159W, strain sac3, active compounds read low 0.861 | locus YDR334W, strain swr1, active compounds read low 0.627 | locus YEL003W, strain gim4, active compounds read low 0.173 | locus YGL240W, strain doc1, active compounds read low 0.812 | locus YGR078C, strain PAC10, active compounds read low 0.0909 | locus YGR229C, strain SMI1, active compounds read low 0.775 | locus YHR142W, strain chs7, active compounds read low 0.872 | locus YHR200W, strain rpn10, active compounds read low 0.917 | locus YJL166W, strain qcr8, active compounds read low 0.868 | locus YJR066W, strain TOR1, active compounds read low 0.819
inactive: locus YAL013W, strain DEP1, active compounds read low 1.02 | locus YAL021C, strain ccr4, active compounds read low 0.95 | locus YAL026C, strain drs2, active compounds read low 0.963 | locus YAL030W, strain snc1, active compounds read low 0.983 | locus YBR021W, strain FUR4, active compounds read low 0.97 | locus YBR171W, strain sec66, active compounds read low 1.01 | locus YBR229C, strain ROT2, active compounds read low 1.02 | locus YBR279W, strain paf1, active compounds read low 0.958 | locus YCL011C, strain gbp2, active compounds read low 0.962 | locus YCL069W, strain vba3, active compounds read low 0.98 | locus YCR088W, strain abp1, active compounds read low 0.977 | locus YDL005C, strain med2, active compounds read low 0.959 | locus YDL035C, strain GPR1, active compounds read low 0.967 | locus YDL040C, strain nat1, active compounds read low 0.992 | locus YDL074C, strain BRE1, active compounds read low 0.924 | locus YDL101C, strain DUN1, active compounds read low 1.03 | locus YDL134C, strain PPH21, active compounds read low 1.01 | locus YDL185W, strain tfp1, active compounds read low 1.04 | locus YDL192W, strain arf1, active compounds read low 0.99 | locus YDR001C, strain nth1, active compounds read low 0.976 | locus YDR069C, strain doa4, active compounds read low 0.952 | locus YDR101C, strain arx1, active compounds read low 0.998 | locus YDR150W, strain NUM1, active compounds read low 1.01 | locus YDR162C, strain NBP2, active compounds read low 1.01 | locus YDR195W, strain ref2 0.979 | locus YDR297W, strain sur2, active compounds read low 0.963 | locus YDR318W, strain mcm21, active compounds read low 0.954 | locus YDR335W, strain msn5, active compounds read low 0.99 | locus YDR388W, active compounds read low 0.982 | locus YDR392W, strain spt3, active compounds read low 0.805 | locus YDR502C, strain sam2, active compounds read low 0.958 | locus YEL037C, strain rad23, active compounds read low 0.981 | locus YEL061C, strain CIN8 (second series), active compounds read low 0.976 | locus YEL061C, strain CIN8, active compounds read low 1 | locus YER015W, strain faa2, active compounds read low 0.974 | locus YER016W, strain bim1, active compounds read low 0.935 | locus YER110C, active compounds read low 1.02 | locus YER111C, strain swi4, active compounds read low 0.997 | locus YER155C, strain BEM2 (second series), active compounds read low 0.896 | locus YER155C, strain BEM2, active compounds read low 0.981 | locus YER167W, strain BCK2, active compounds read low 0.94 | locus YFR010W, strain ubp6, active compounds read low 0.98 | locus YGL078C, strain dbp3, active compounds read low 0.974 | locus YGL086W, strain mad1, active compounds read low 0.999 | locus YGL167C, strain pmr1, active compounds read low 0.979 | locus YGL173C, strain kem1, active compounds read low 0.981 | locus YGL227W, strain vid30, active compounds read low 0.977 | locus YGL248W, strain PDE1, active compounds read low 0.99 | locus YGL253W, strain hxk2, active compounds read low 0.951 | locus YGR135W, strain pre9, active compounds read low 0.948 | locus YGR252W, strain gcn5, active compounds read low 0.916 | locus YHR013C, strain ard1, active compounds read low 1 | locus YHR027C, strain rpn1, active compounds read low 0.931 | locus YHR030C, strain SLT2, active compounds read low 1.01 and 0.956 | locus YHR079C, strain IRE1 (second series), active compounds read low 0.999 | locus YHR079C, strain IRE1, active compounds read low 0.937 | locus YHR094C, strain hxt1, active compounds read low 1 | locus YHR129C, strain ARP1, active compounds read low 0.969 | locus YIL066C, strain RNR3, active compounds read low 1.01 | locus YIL073C, strain SPO22, active compounds read low 0.998 | locus YIL125W, strain kgd1, active compounds read low 0.971 | locus YIR030C, strain dcg1, active compounds read low 1 | locus YJL092W, strain hpr5, active compounds read low 0.965 | locus YJL095W, strain BCK1 (second series), active compounds read low 0.996 | locus YJL095W, strain BCK1, active compounds read low 1.06 and 0.938 | locus YJL115W, strain asf1, active compounds read low 0.977 | locus YJL129C, strain trk1, active compounds read low 0.906 | locus YJL134W, strain LCB3, active compounds read low 1 | locus YJL154C, strain vps35, active compounds read low 0.981 | locus YJL164C, strain tpk1, active compounds read low 0.957 | locus YJL168C, strain set2, active compounds read low 1 | locus YJL187C, strain SWE1 (second series), active compounds read low 1.01 | locus YJL187C, strain SWE1, active compounds read low 0.934 | locus YJR043C, strain POL32, active compounds read low 0.867
